Measurements taken from PubChem BioAssay.
Activity calls are given as the source filed them. Rule as the data show it, unless noted: active = inhibition above about 33%; inactive = the rest.

Experiments:
[1] = StAR promoter reporter inhibitors, counter-screen for LRH-1 inverse agonist project, cell-based, luminescence, high throughput (AID 651611; in the data active = inhibition above about 28%); settings: StAR promoter luciferase reporter counterscreen, at 3.6 µM, stronger effect = higher value
[2] = biological target: Nuclear receptor subfamily 5 group A member 2 (Homo sapiens) (UniProt O00482); test: NR5A2 activity suppression in reporter cells – cell-based, luminescence, confirmation (AID 651613; in the data active = inhibition above about 42%;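 also: HEK293T cells co-transfected with LRH-1 and StAR promoter luciferase reporter; 0% = vehicle wells and 100% = parental cells lacking receptor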); settings: cell-based LRH-1 luciferase reporter, inverse agonism; at 3.6 µM; stronger effect = higher value
[3] = biological target: Steroidogenic factor 1 (Homo sapiens) (UniProt Q13285); test: inverse agonism at SF1 nuclear receptor – cell-based, luminescence, high throughput, counter-screen for LRH-1 inverse agonist project (AID 651614; in the data active = inhibition above about 44%;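 also: cells cotransfected with StAR promoter reporter and SF1 expression vector; 0% = vehicle on cells with receptor and 100% = vehicle on cells lacking receptor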); settings: cell-based SF1 luciferase reporter, at 3.6 µM, stronger effect = higher value
[4] = compounds suppressing VP16-driven luciferase signal – cell-based, luminescence, high throughput, counter-screen for LRH-1 inverse agonist project (AID 651615); settings: Gal4-VP16 luciferase reporter cells, at 3.6 µM, stronger effect = higher value

Steroidogenic factor 1 (Homo sapiens), sequence (Q13285 whole entry, looked up, the tested form may be a part): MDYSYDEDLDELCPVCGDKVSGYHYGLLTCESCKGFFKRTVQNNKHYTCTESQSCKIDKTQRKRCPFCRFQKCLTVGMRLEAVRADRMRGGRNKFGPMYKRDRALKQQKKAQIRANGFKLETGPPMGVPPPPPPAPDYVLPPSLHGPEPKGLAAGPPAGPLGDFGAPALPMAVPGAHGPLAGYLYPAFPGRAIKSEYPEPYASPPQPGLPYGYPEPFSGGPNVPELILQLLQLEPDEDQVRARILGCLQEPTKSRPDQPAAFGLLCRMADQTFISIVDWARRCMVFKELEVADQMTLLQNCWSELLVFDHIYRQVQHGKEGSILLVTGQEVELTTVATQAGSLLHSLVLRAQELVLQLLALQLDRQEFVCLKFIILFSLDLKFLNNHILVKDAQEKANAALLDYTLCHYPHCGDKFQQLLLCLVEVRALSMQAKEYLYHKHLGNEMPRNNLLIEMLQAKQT
Nuclear receptor subfamily 5 group A member 2 (Homo sapiens), sequence (O00482 whole entry, looked up): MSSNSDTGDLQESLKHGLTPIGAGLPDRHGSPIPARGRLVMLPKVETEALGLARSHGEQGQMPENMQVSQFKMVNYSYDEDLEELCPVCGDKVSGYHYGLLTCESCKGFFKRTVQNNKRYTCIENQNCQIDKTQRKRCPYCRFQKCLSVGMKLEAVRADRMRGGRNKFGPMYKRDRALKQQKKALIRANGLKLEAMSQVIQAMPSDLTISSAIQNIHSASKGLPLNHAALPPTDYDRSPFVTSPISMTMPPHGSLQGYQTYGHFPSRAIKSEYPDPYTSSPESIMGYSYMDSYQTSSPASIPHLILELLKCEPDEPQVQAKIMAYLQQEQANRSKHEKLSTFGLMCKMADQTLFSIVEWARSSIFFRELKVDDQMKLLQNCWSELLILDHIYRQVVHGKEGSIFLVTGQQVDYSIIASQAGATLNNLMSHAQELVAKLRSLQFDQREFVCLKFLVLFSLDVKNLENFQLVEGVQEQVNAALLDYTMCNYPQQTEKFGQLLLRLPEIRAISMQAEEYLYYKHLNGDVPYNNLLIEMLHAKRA

Row | Compound | inhibition [1] | inhibition [2] | inhibition [3] | inhibition [4]
1 | CCOc1ccc(NC(=O)Cn2nc(-c3ccccc3Cl)n(CC)c2=S)cc1 | 1.73% (inactive) | 60.4% (active) | 54.6% (active) | 2.74% (inactive)
2 | COc1ccc(-c2nc(C(N)=O)c3[nH]c(=O)n(-c4cccc(Cl)c4)c3n2)cc1OC | 20.8% (inactive) | 57.3% (active) | 56.5% (active) | -5.48% (inactive)
3 | CCn1nnc(NC(=O)c2ccc([N+](=O)[O-])o2)n1 | 10.3% (inactive) | 57.8% (active) | 59.9% (active) | -13.8% (inactive)
4 | COc1ccc(-c2cc(NC=O)c3ncc(-c4ccc(OC)c(OC)c4)n3c2)c(OC)c1 | 65.5% (active) | 53.5% (active) | 62% (active) | 2.18% (inactive)
5 | CC(=O)Nc1ccc(NC(=O)COC(=O)c2cc(S(=O)(=O)N3CCCC3)ccc2O)cc1 | 21% (inactive) | 58.9% (active) | 61.4% (active) | -14.8% (inactive)
6 | C=CCn1c(CCNC(=O)c2cccs2)nnc1SCC(=O)Nc1cccc(Cl)c1C | 8.38% (inactive) | 57.9% (active) | 53.4% (active) | 2.77% (inactive)
7 | O=C(Nc1ccc(Cc2ccncc2)cc1)c1cc(F)c(F)cc1Cl | -0.62% (inactive) | 44.2% (active) | 37.9% (inactive) | 10.3% (inactive)
8 | Cc1c(Cl)cccc1NC(=O)CNc1ccccc1F | -3.5% (inactive) | 58.7% (active) | 40.6% (inactive) | -6.92% (inactive)
9 | CC(=O)c1ccc(NC(=O)CN2C(=O)NC3(CCc4ccccc43)C2=O)cc1 (stereo not drawn) | 12.2% (inactive) | 61.5% (active) | 49.3% (active) | -0.14% (inactive)
10 | CC(=O)N1CCc2c(sc(NC(=O)c3ccc([N+](=O)[O-])o3)c2C(N)=O)C1 | 19.9% (inactive) | 65.2% (active) | 65.3% (active) | -14.1% (inactive)
11 | COc1ccc(CCNC(=O)c2cc(-c3ccco3)on2)cc1OC | -181% (inactive) | 43.8% (active) | 50.5% (active) | -5.34% (inactive)
12 | O=C(CN1C(=O)CCC1=O)Nc1ccc(Br)cc1 | 15.1% (inactive) | 60.2% (active) | 52.2% (active) | -3.7% (inactive)
13 | O=C(NCCCNc1ccc([N+](=O)[O-])cc1)C(F)(F)F | 9.72% (inactive) | 54.9% (active) | 52.4% (active) | -18.2% (inactive)
14 | CC(=O)c1ccc(NC(=O)CSC2=NS(=O)(=O)c3cc(Cl)ccc3N2)cc1 | 7.81% (inactive) | 43.6% (active) | 44.5% (active) | -9.28% (inactive)
15 | N#CCCn1cc(/C=N/NC(N)=S)c(-c2ccc(-c3ccccc3)cc2)n1 | 28.7% (active) | 52% (active) | 48.6% (active) | -9.84% (inactive)
16 | CN1C=C/C(=C\c2cc[n+](C)c3ccccc23)c2ccccc21 | 28.6% (active) | 108% (active) | 46.8% (active) | 81.4% (active)
17 | CCOc1cc(/C=N/n2nnnc2N)ccc1OCc1c(C)no[n+]1[O-] | 12.5% (inactive) | 53.2% (active) | 56.4% (active) | -7.92% (inactive)
18 | Cc1ccc(N2CC(C(=O)Nc3nc4ccc(S(C)(=O)=O)cc4s3)CC2=O)cc1 (stereo not drawn) | 12.4% (inactive) | 52.6% (active) | 48.4% (active) | -0.21% (inactive)
19 | O=C(CN1CCN(c2ccc([N+](=O)[O-])cc2)CC1)c1ccccc1 | 6.83% (inactive) | 60.3% (active) | 48.5% (active) | 9.99% (inactive)
20 | CC(=O)c1ccc(NC(=O)C(C)O/N=C(\N)c2ccccc2)cc1 (stereo not drawn) | 10.5% (inactive) | 51.7% (active) | 41.8% (inactive) | -7.19% (inactive)
21 | Clc1ccc(COc2cccc(CNCc3ccncc3)c2)cc1 | 2.94% (inactive) | 62.4% (active) | 57.7% (active) | 26% (inactive)
22 | Cc1cccc(NC(=O)CSc2ccc(-c3ccco3)nn2)c1C | 4.66% (inactive) | 44.6% (active) | 39.2% (inactive) | -3.56% (inactive)
23 | CC(=O)Nc1cc(-c2cccnc2)cn2c(-c3ccc(F)cc3)cnc12 | 9.06% (inactive) | 51.7% (active) | 40.5% (inactive) | 0.11% (inactive)
24 | COc1ccc(OC)c(CCNC(=O)C(C)n2nc(C)c3c(C)n(-c4ccc(C)cc4)nc3c2=O)c1 (stereo not drawn) | 15.2% (inactive) | 64% (active) | 55.6% (active) | 51.2% (active)
25 | Cc1ccc(C(O)(C(=O)NN(C(=O)c2ccccc2)c2ccccc2)c2ccc(C)cc2)cc1 | 8.63% (inactive) | 65.8% (active) | 62.9% (active) | 12.3% (inactive)
26 | CC(O)(c1ccc(F)c(F)c1)c1nc(-c2ccc(S(C)(=O)=O)cc2)cs1 (stereo not drawn) | 3.51% (inactive) | 53.5% (active) | 49.5% (active) | -2.47% (inactive)

Row | Compound | inhibition [1] | inhibition [2] | inhibition [3] | inhibition [4]
27 | O=C(COC(=O)c1ccc(=O)n(Cc2ccccc2)n1)Nc1ccc2c(c1)OCCO2 | 11.8% (inactive) | 51.1% (active) | 43.7% (active) | -13.9% (inactive)
28 | CCc1cc(=O)[nH]c(SCC(=O)Nc2ccc3c(c2)OCCO3)n1 | 4.24% (inactive) | 40.6% (inactive) | 45.7% (active) | 0.13% (inactive)
29 | CCOc1ccc(CCNC(=O)CN2C(=O)NC3(CCc4ccccc43)C2=O)cc1OCC (stereo not drawn) | 13.9% (inactive) | 49.8% (active) | 45.7% (active) | -14% (inactive)
30 | CCOC(=O)c1cccc(C2=CC(=O)CC(C)(C)C2)c1 | 1.21% (inactive) | 46.3% (active) | 48.8% (active) | -12% (inactive)
31 | CCOc1ccc(NC(=O)COC(=O)C2COc3ccccc3O2)cc1 (stereo not drawn) | -6.6% (inactive) | 35.4% (inactive) | 28.8% (inactive) | 3.94% (inactive)
32 | Cc1onc(-c2ccccc2Cl)c1-c1nc(-c2ccccn2)no1 | 17.1% (inactive) | 67.3% (active) | 52.7% (active) | 7.63% (inactive)
33 | COC(=O)c1cc2occc2n1CC(=O)Nc1ccc(C)cc1C | 13.8% (inactive) | 66.8% (active) | 51.6% (active) | 1.15% (inactive)
34 | Fc1ccc(Br)cc1SCCc1ccncc1 | 1.89% (inactive) | 45.7% (active) | 34.9% (inactive) | -2.36% (inactive)
35 | COc1ccc(-c2oc(=O)c3cc(OC)c(OC)cc3c2C#CCCO)cc1 | 33.4% (active) | 28.7% (inactive) | 29.1% (inactive) | -1.67% (inactive)
36 | Cc1ccccc1Nc1nc(-c2cccnc2)nc2ccccc12 | 2.04% (inactive) | 41.5% (active) | 33.2% (inactive) | -10.5% (inactive)
37 | Cc1cc(Br)ccc1NC(=O)CN1C(=O)C2CC=CCC2C1=O (stereo not drawn) | 7.07% (inactive) | 61.7% (active) | 44.1% (active) | -7.81% (inactive)
38 | COc1cc2c(cc1OC)CN(C(=O)CN1CCN(S(=O)(=O)c3ccc(C)c(C)c3)CC1)CC2 | 19.9% (inactive) | 49.3% (active) | 45% (active) | 16.1% (inactive)
39 | Cc1cccc(NC(=O)COC(=O)c2cccs2)c1C | 0.76% (inactive) | 52.7% (active) | 56.8% (active) | 9.54% (inactive)
40 | Cc1cc(C(=O)N/N=C/c2ccc([N+](=O)[O-])o2)c(C)o1 | 9.16% (inactive) | 71.5% (active) | 65.2% (active) | 3.18% (inactive)
41 | O=C(COc1cccc2c1CCNC2=O)Nc1cccc(C(F)(F)F)c1 | 5.78% (inactive) | 52.5% (active) | 29.9% (inactive) | -20.7% (inactive)
42 | Cc1onc(-c2ccccc2)c1C(=O)O/N=C(\N)c1ccc([N+](=O)[O-])o1 | 11.5% (inactive) | 64.5% (active) | 61.9% (active) | -9.42% (inactive)
43 | COc1ccc(CCn2c(C)cc(C(=O)COC(=O)c3ccc(O)cc3O)c2C)cc1 | 5.91% (inactive) | 41.5% (active) | 28.4% (inactive) | -15% (inactive)
44 | O=C(COC(=O)c1ccccc1O)Nc1ccc(N2CCOCC2)cc1 | 0.71% (inactive) | 59.3% (active) | 60.4% (active) | -1.07% (inactive)
45 | O=C(Nc1ccc2c(c1)CCCN2C(=O)c1ccco1)c1cc([N+](=O)[O-])ccc1Cl | 51.9% (active) | 39.3% (inactive) | 59.1% (active) | 33.9% (active)
46 | COc1cc(NC(=O)c2ccc([N+](=O)[O-])o2)ccc1NC(=O)c1ccco1 | 28.8% (active) | 62.5% (active) | 67% (active) | -17.9% (inactive)
47 | CC1SC(C)C(=O)N(CC(=O)Nc2ccc3c(c2)OCO3)C1=O (stereo not drawn) | 8.81% (inactive) | 49.1% (active) | 36.9% (inactive) | -7.59% (inactive)
48 | O=C(NCCN1C(=O)S/C(=C\c2ccc(OC(F)F)cc2)C1=O)c1cnccn1 | 44% (active) | 30.1% (inactive) | 33.1% (inactive) | 14.9% (inactive)
49 | O=C(c1ccco1)N1CCCC(N2CCN(c3cccc(C(F)(F)F)c3)CC2)C1 (stereo not drawn) | -1.93% (inactive) | 51% (active) | 47.7% (active) | 11.1% (inactive)
50 | COc1ccc(N2CCN(C(=O)CSc3nc4ccccc4c(=O)[nH]3)CC2)cc1 | 12.5% (inactive) | 46.8% (active) | 27.8% (inactive) | -12.9% (inactive)
51 | OC[C@@H]1CN(Cc2ccc(-c3ccccc3)cc2)C[C@H](n2cnc3c(NC4CCC4)ncnc32)O1 | 16.5% (inactive) | 53.4% (active) | 60.2% (active) | 56% (active)
52 | O=C(NNc1ccccc1)C(=O)NNS(=O)(=O)c1ccc([N+](=O)[O-])cc1 | 1.65% (inactive) | 12.9% (inactive) | 27.1% (inactive) | 20.1% (inactive)
